Assay outcomes deposited in PubChem by several laboratories.
Efflux pump inh: inhibitors of Candida efflux pumps in yeast, primary screen, S. cerevisiae, Nile Red, multiplex. S. cerevisiae Candida pump triplex. inhibition, % at 10 µM. hit rate 0.44% among 330,000. AID 485275, 2010;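 active = plate passing quality check with inhibition over a set limit, or well fluorescence over plate mean plus 4 SD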;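 note: Nile Red retained in pooled yeast measured as flow cytometry median fluorescence; 0% = buffer negative control and 100% = Enniatin B positive control; higher means more Nile Red kept so more efflux inhibition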
Bfl-1 A1 inh: caspase 3/7 activation in MEF A1-2A-BIM cells, primary screen, A1 inhibitor project, cell-based, luminescence, HTS. Caspase-Glo 3/7 luminescence, 3 h; percent of clofoctol response, vehicle zero. hit rate 0.066% among 330,000. caspase activation, % (no concentration beside the values);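 active = over half of replicate activation scores above 10%, or exactly half above 10 with the replicate mean above 10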
VLA-4 inh: inhibition in human VLA-4 binding assay, primary screen, VLA-4 allosteric modulator project, MLPCN library, flow cytometry, VLA-4 expressing cells; Integrin alpha-4 (Homo sapiens), P13612; AID 2557, 2010; ligand binding flow cytometry; inhibition, % (about 7 µM as worked out from the volumes in the protocol); hit rate 0.2% among 330,000; in the data active = inhibition above about 50%
SUMO Mot1 rescue: yeast Mot1-301 growth rescue at high temperature, primary screen, SUMOylation pathway inhibitor project, S. cerevisiae, ATP luminescence, 38.5C | S. cerevisiae Mot1-301 growth rescue; percent above DMSO median, 100 means doubled | growth rescue, % at 18.8 µM | hit rate 1% among 320,000 | AID 2716, 2010;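 active = every valid replicate shows activation above 250% relative to neutral control wells; inactive = the rest, any valid replicate at or below 250%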;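 note: OY570 slx delta 5 strain wells were the positive control but not used for scaling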
ALR H2O2 inh: inhibitors of human ALR sulfhydryl oxidase, primary screen, biochemical, H2O2 detection, HRP-luminol luminescence, single point; hit rate 3.8% among 290,000; purified ALR, DTT oxidation; FAD-linked sulfhydryl oxidase ALR (Homo sapiens), P55789; AID 485317, 2010; inhibition, % (concentration not given with the values);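 active = mean replicate inhibition above about 79%, with every replicate also reaching it, limit read from the data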
Target sequence (P55789 whole entry, looked up): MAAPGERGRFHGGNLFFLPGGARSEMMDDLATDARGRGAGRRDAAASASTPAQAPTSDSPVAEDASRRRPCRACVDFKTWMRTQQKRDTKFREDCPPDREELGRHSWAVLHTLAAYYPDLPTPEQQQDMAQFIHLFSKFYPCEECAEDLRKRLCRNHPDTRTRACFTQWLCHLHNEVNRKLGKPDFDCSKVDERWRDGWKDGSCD
AHR act: AHR activators, primary screen, cell-based, luminescence, luciferase reporter, human. AHR-responsive luciferase reporter cells. activation, % at 5 µM. hit rate 2.5% among 320,000. AID 2796, 2010; in the data active = activation above about 47%;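 note: 0% = vehicle wells and 100% = reference agonist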
* marks the source's active call; other numbers are inactive results; · = not tested or not shown. The list is not random: actives were taken first. Their share in the collection is about 7.2%.

SMILES | Efflux pump inh | Bfl-1 A1 inh | VLA-4 inh | SUMO Mot1 rescue | ALR H2O2 inh | AHR act
CCC1(c2ccc(F)cc2)NC(=O)N(CC(=O)N2CC(=O)Nc3ccccc32)C1=O (stereo not drawn) | 0 | 0 | -2 | 195 | -9 | 0
O=C(CCc1ccccc1)NCCc1ccc(F)cc1 | 0 | 0 | 8 | 58 | -44 | 0
C/C(=N\NC(=O)c1ccc(N/N=C(\C)c2ccncc2)cc1)c1ccncc1 | 0 | 0 | 1 | -10 | 98* | -2
CCCCOCCCNC(=O)Cc1ccccc1OC | 0 | 0 | 32 | 33 | -4 | 0
Fc1ccc(-n2nnc(-c3ncc[nH]3)n2)cc1 | 0 | -7 | 15 | -10 | -35 | 10
Cc1[nH]c2ccccc2c1C(=O)CN1CCSCC1 | 0 | 1 | 6 | -20 | 97* | 0
CCOC(=O)C1C(=O)CC(C)(O)C(C(=O)OCC)C1c1ccc(N(CC)CC)cc1 (stereo not drawn) | 0 | -1 | 3 | -20 | 98* | 2
O=Cc1cccc(OC(=O)/C=C/c2ccco2)c1 | 0 | -6 | 3 | -10 | 98* | 0
COc1ccc(NC(=O)c2c(N)no[n+]2[O-])c(OC)c1 | 0 | 1 | 8 | -2 | -12 | 61*
C/C(=N\NC(=O)COc1ccc(C#N)cc1)c1ccc(N2CCOCC2)cc1 | 0 | 1 | 0 | -6 | 99* | 3
CCOC(=O)c1c(C)oc2cc(Br)c(OC(=O)N3CCOCC3)cc12 | 0 | 1 | 5 | · | -12 | 52*
O=C(NCCOc1ccccc1F)c1cccc(S(=O)(=O)N2CCN(c3ccccc3)CC2)c1 | 0 | 0 | -11 | 103 | 2 | 3
CCN(C(=O)COC(=O)c1cc([N+](=O)[O-])ccc1N1CCOCC1)C1CCS(=O)(=O)C1 (stereo not drawn) | 0 | 1 | -6 | -4 | 3 | 0
Cc1cc(C(=O)NNc2ccc(F)cc2F)no1 | 0 | 0 | 17 | 538* | 98* | -2
COc1cc(N)ccc1-c1cc2ccccc2oc1=O | 0 | -1 | -3 | 17 | 60 | 17
C/C(=N\Nc1nc2ccccc2[nH]1)c1ccc(C)o1 | -1 | -5 | -1 | -19 | 99* | 77*
CCN(CC)CCCn1c2c(c(SCC(=O)Nc3nc(C)cs3)nc1=O)CCC2 | 0 | 1 | 8 | -15 | -235 | 1
FC(F)(F)C1=CC(c2ccccc2)=NCCN1 | 0 | -1 | 22 | 19 | · | -2
Cc1nn(CCC(=O)NNC(=S)Nc2ccc(F)cc2)c(C)c1[N+](=O)[O-] | 0 | 0 | 10 | 123 | 37 | 1
C=CCSc1n[nH]c2nc3c(c(=O)n12)C1(CCCC1)Cc1ccccc1-3 | 0 | 1 | -4 | -21 | -10 | 59*
Cc1ccc2nc(/N=C(\N)NC(=O)N3c4ccccc4Sc4ccccc43)nc(C)c2c1 | 0 | 1 | -13 | -1 | 24 | 2
Cn1cccc1/C=N/NC(=O)CSc1nc2ccccc2[nH]1 | 0 | 0 | -2 | 16 | 5 | 13
CCOC(=O)c1c(-c2ccc(C)o2)csc1NC(=O)COC(=O)c1cccs1 | 0 | 0 | 18 | 4 | 2 | 2
COc1ccccc1C1CC(c2ccc(Br)cc2)=NN1C(=O)c1cccnc1 (stereo not drawn) | 0 | 0 | 9 | -5 | · | 63*
CC(C(=O)NCC1CCCCC1)N1CCc2ccccc2C1 (stereo not drawn) | 0 | 0 | 7 | 1 | 2 | 3
O=C1c2ccccc2C(=O)C1Cc1cccc2ccccc12 | 0 | 0 | 4 | -15 | -7 | 61*
CCOc1ncccc1C(=O)Nc1cccc(-c2nc3cccnc3s2)c1 | 0 | -1 | -11 | 4 | -7 | 50*
CCc1c(O)nc(SCC(=O)Nc2ccc(OC)cc2)n(C2CCCCC2)c1=O | 0 | 1 | 6 | -16 | 99* | 4
COc1ccc(C(=O)Nc2cc(OC)c(Cl)cc2Cl)cc1 | 0 | 2 | 11 | -1 | 0 | 50*
